Results from PubChem BioAssay (NCATS).
Results filed as inconclusive are left out. Active and inactive are the calls of the source. Calls come from the whole dose curve; as a rule, active = well fitted curve in the direction sought with a large enough effect; inconclusive = small, poorly fitted or top-dose-only effect, or another doubt; inactive = no such curve, though single readings can be large; an effect the other way counts as inactive or inconclusive.

Tests used:
[1] = qHTS of pediatric cancer cell lines to identify multiple opportunities for drug repurposing: Primary screen for MG 63 (6-TG R) cells (AID 1347105); note: nearly all actives have a fitted effect of over 50% in size
Method in brief: (§1)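 Cells plated at 500-1,000/well in growth medium, compounds added after 5 h. MIPE tested at 11 points (from 0.78 nM), NPC at 8 points (from 0.59 nM). CellTiter-Glo luminescence after 48 h; concentration-response curves from primary screen.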

[2] = qHTS of pediatric cancer cell lines to identify multiple opportunities for drug repurposing: Primary screen for control Hh wild type fibroblast cells (AID 1347106);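 note: series mostly up to about 46 µM; a drop in luminescence marks cytotoxicity and a rise apparent proliferation; nearly all actives have a fitted effect of over 55% in size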
Method in brief: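 Viability after 48 h compound treatment at 37C, 500-1,000 cells/well, read as ATP luminescence with CellTiter-Glo. Primary screens used 11-point (MIPE, 0.78 nM-46 µM) or 8-point (NPC, 0.59 nM-46 µM) final concentrations; follow-up screens used 11-point dilutions.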

[3] = qHTS of pediatric cancer cell lines to identify multiple opportunities for drug repurposing: Primary screen for Rh30 cells (AID 1347107); note: series mostly up to about 46 µM; nearly all actives have a fitted effect of over 75% in size
Method in brief: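 Cells (500-1,000/well) rested 5 h, then received compounds for 48 h; metabolically active cells were measured by CellTiter-Glo luminescence. Final concentrations spanned up to 46 µM (MIPE, 11-point) or 0.59 nM-46 µM (NPC, 8-point) in primary screens, 11-point in follow-ups.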

[4] = qHTS of pediatric cancer cell lines to identify multiple opportunities for drug repurposing: Primary screen for Rh41 cells (AID 1347108);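 note: series mostly up to about 46 µM; luminescence drop marks cytotoxic hits; nearly all actives have a fitted effect of over 70% in size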
Method in brief: as §1

Measured: Potency

CCN1CCC[C@H]1CNC(=O)c1c(O)c(Cl)cc(Cl)c1OC
inactive: all assays above

NC(=Nc1ccccc1)Nc1ccccc1
inactive: all assays above

CN1CCN(C2=Nc3ccccc3Oc3ccc(Cl)cc32)CC1
inactive: all assays above

COCCCC/C(=N\OCCN)c1ccc(C(F)(F)F)cc1
inactive: all assays above

CC(C)NCC(O)c1cc(O)cc(O)c1 (stereo not drawn)
inactive: all assays above

NC/C=C/C(=O)O
inactive: all assays above

C[N+](C)(C)CCOC(=O)CCC(=O)OCC[N+](C)(C)C
inactive: all assays above

O=C(CCNNC(=O)c1ccncc1)NCc1ccccc1
inactive: all assays above

Nc1c2c(nc3ccccc13)CCCC2O (stereo not drawn)
inactive: all assays above

O=C(O)CCCCCCCC(=O)O
inactive: all assays above

CCCCCCCC/C=C\CCCCCCCC(=O)NCc1ccc(O)c(OC)c1
inactive: [1] | [2] | [3]

CCOC(=O)C1=C(C)NC(C)=C(C(=O)OC)C1c1cccc(Cl)c1Cl (stereo not drawn)
inactive: all assays above

Cc1ccc(S(=O)(=O)NC(=O)NN2CCCCCC2)cc1
inactive: all assays above

CC(C)(Oc1ccc(CCNC(=O)c2ccc(Cl)cc2)cc1)C(=O)O
inactive: all assays above

CCNC(=O)N1CCN(CCCC(c2ccc(F)cc2)c2ccc(F)cc2)CC1
inactive: [1] | [2] | [3]
